Compound activity as filed in PubChem.
The full list was thinned out, with hits kept by preference.
AMPAR-TARP mod: modulators of AMPA receptor GluA2-stargazin complexes; O88602+P19491; HEK293 GluA2+stargazin, membrane potential dye (FDSS), glutamate EC50; hits were called plate by plate, in both directions; calls only at 30 µM; 40,000 tested, 3.5% active; AID 1259245;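 active = any of four per-well response measures lying three or more SD from its plate-wide compound average, in either direction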
GIRK2 activator: GIRK2 channel activators by thallium flux. HEK293 GIRK2/NPY4 cells, thallium flux fluorescence. P48051. 34,000 tested, under 10 active. activation (% efficacy), % for hits at 37.5 µM;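 active = primary screen hit, no activity in plain HEK293 cells, and in GIRK2-only cells above 5% efficacy rising with concentration; inactive = the rest, including fluorescent compounds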;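 note: efficacy is normalized control-subtracted fluorescence 15 s after thallium addition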
Of the large screens only hits and unclear results are named; the others gave an inactive call.

CC1CCCCC1Nc1ncnc2c1nnn2C (centres undefined)	none
COc1cc(OC)c2c(=O)c(-c3ccc(OC4OC(CO)C(O)C(O)C4O)cc3)coc2c1 (centres undefined)	none
Cc1cc([N+](=O)[O-])ccc1NC(=O)c1ccc(=O)n(Cc2cccc([N+](=O)[O-])c2)c1	AMPAR-TARP mod active
CC(C)(C)n1nc2c(c1-n1cccc1)CN(C(=O)c1cc3ccccc3oc1=O)C2	AMPAR-TARP mod active
O=C(C1CC1)N1CCc2ccc(NS(=O)(=O)c3ccc(Cl)s3)cc21	AMPAR-TARP mod active
COc1ccc(NC(=O)CSc2ncnc3c2nnn3C)cc1OC	none
O=C(NCCc1ccc(Cl)cc1)c1csc(NS(=O)(=O)c2cccs2)n1	none
Cc1c(C)n2c3c(=O)n(C)c(=O)n(C)c3nc2n1CCCN1CCOCC1	AMPAR-TARP mod active
COc1ccc(-n2nnnc2CNC(=O)Nc2cc(OC)c(OC)c(OC)c2)cc1	none (no result: GIRK2 activator)
COc1ccc(S(=O)(=O)CCC(=O)Nc2ccccc2Oc2ccccc2)cc1	none
CCOC(=O)Cn1c(-c2ccccc2)cn2c3c(=O)n(C)c(=O)n(C)c3nc12	none (no result: GIRK2 activator)
CS(=O)(=O)c1ccc(S(=O)CC(=O)Oc2ccc(C3CCCCC3)cc2)c([N+](=O)[O-])c1 (centres undefined)	none (no result: GIRK2 activator)
COc1cn(CC(=O)Nc2cccc3ccccc23)c(CSc2nnnn2C)cc1=O	none
COc1ccc(NC(=O)c2ccc(=O)n(CC(=O)Nc3ccc(C(C)C)cc3)n2)cc1	none
COc1ccc(-c2csc(CN3CCN(C(=O)c4snnc4C)CC3)n2)cc1	none
Cc1cc(C)n(CC(=O)Nc2ccccc2F)c(=O)c1-c1nc(-c2ccc(Cl)cc2)no1	none
COc1ccc(-c2noc(-c3c(C)cc(C)n(CC(=O)Nc4ccc(OC)c(Cl)c4)c3=O)n2)cc1	AMPAR-TARP mod active
Cn1nc(-c2ccc(NC(=O)c3ccc(-c4ccccc4)cc3)cc2)ccc1=O	none
C=CCN1C(=O)/C(=C\C=C2/SCCN2C)SC1=S	AMPAR-TARP mod active (no result: GIRK2 activator)
Cc1ccc(S(=O)(=O)NCc2cccnc2)c(C)c1N(C)S(=O)(=O)c1ccc(Cl)cc1	AMPAR-TARP mod active
COCCNC(=O)C(=O)Nc1cccc(N2CCCC2=O)c1	none
Cc1cc(C)cc(OCC(O)CN2CCN(Cc3ccc4c(c3)OCO4)CC2)c1 (centres undefined)	none (no result: GIRK2 activator)
Cc1ccccc1CC(=O)NCCn1nc(-c2cccs2)ccc1=O	AMPAR-TARP mod active
CCc1ccc(Oc2cc(N3CCC(C(=O)NCc4ccc(SC)cc4)CC3)ncn2)cc1	none
COc1cc(OC)c(NC(=O)Cn2nc3c(cc2=O)CCCC3)cc1Cl	AMPAR-TARP mod active
CC1(C)CC(=O)C2=C(C1)NC1=C(C(=O)CC(C)(C)C1)C2c1cccs1	none
CSc1ccccc1CN1CCC(CNC(=O)c2cnc3ccccc3n2)CC1	none
O=C(Nc1ccc(Br)cc1)c1ccc(=O)n(Cc2cccc([N+](=O)[O-])c2)c1	AMPAR-TARP mod active
COc1ccccc1CNC(=O)Cn1nc(-n2cccn2)ccc1=O	none
COC(=O)c1cccc(NC(=O)c2nnn(-c3ccccc3F)c2C)c1	AMPAR-TARP mod active
O=C(Nc1ccc(C(F)(F)F)cc1)c1ccc(S(=O)(=O)NCCc2ccccc2)o1	none
CCCCCn1c(C)c(C)n2c3c(=O)n(C)c(=O)n(C)c3nc12	none
Cc1cc(C)c2c(n1)nn1c(N3CCCCC3)cc(C)nc21	AMPAR-TARP mod active
O=C(CSc1ccc(F)cc1)NCC1CCN(C(=O)c2ccccc2F)CC1	AMPAR-TARP mod active
COc1cc(Cl)c(C)cc1NC(=O)Cn1nc2c(cc1=O)CCCC2	none
CCn1nc(C(=O)Nc2ccc(-c3ccc(=O)[nH]n3)cc2)ccc1=O	none
O=C(CCCc1ccccc1)NCC#CCN1CCc2ccccc2C1	AMPAR-TARP mod active
O=C(NCCCn1ccnc1)c1cc2c(=O)n3ccccc3nc2n1Cc1ccccc1	none
CC(C)S(=O)(=O)c1ccc(C(=O)Nc2nnc(-c3ccc4c(c3)OCCO4)o2)cc1	none
Cc1ccc(NC(=O)C(C)(C)CCl)cc1N1CCCCC1=O	none
O=C(Nc1ccc(S(=O)(=O)NC2CCCCC2)cc1)C1CCCO1 (centres undefined)	AMPAR-TARP mod active
COc1cc(C(=O)NCC2(c3cccs3)CCCC2)cc(OC)c1OC	none
Cc1cc(NS(=O)(=O)c2c(C)noc2C)n(C2CCS(=O)(=O)C2)n1 (centres undefined)	none
Cc1cc(C)c(S(=O)(=O)N(C)c2ccc(Cl)cc2)cc1N(C)S(=O)(=O)c1ccccc1	AMPAR-TARP mod active (no result: GIRK2 activator)
Cc1noc(C)c1S(=O)(=O)NC1(c2nc(-c3cnccn3)no2)CCCCC1	none
CC(C)(C)n1nc2c(c1-n1cccc1)CN(C(=O)Cn1c(=O)oc3ccccc31)C2	none
Cc1c(C)n2c3c(=O)n(CC(N)=O)c(=O)n(C)c3nc2n1-c1ccc(Br)cc1	none (no result: GIRK2 activator)
COc1cc(NC(=O)Nc2cccs2)ccc1N1CCCCC1=O	none
CCc1ccc(OCCOCC(O)CN2CCN(Cc3ccc4c(c3)OCO4)CC2)cc1 (centres undefined)	AMPAR-TARP mod active (no result: GIRK2 activator)
CCCN1CCCc2cc(CCNC(=O)C(=O)Nc3cc(C)cc(C)c3)ccc21	none (no result: GIRK2 activator)
O=C(Nc1ccc2c(c1)CN(C(=O)C1CC1)CC2)c1ccsc1	none
COCCSc1nnc(-c2cn(C)nc2OC)n1C	none
CCOC(=O)Cn1c(=O)c2c(nc3n(-c4cc(C)ccc4OC)c(-c4ccccc4)cn23)n(C)c1=O	none (no result: GIRK2 activator)
CCOc1ccc(CCNc2nccn(-c3ccc(OC)c(Cl)c3)c2=O)cc1OCC	none (no result: GIRK2 activator)
COC(=O)c1sccc1S(=O)(=O)N(CC(=O)Nc1cc(C)ccc1C)c1ccc(Cl)cc1	none
O=c1oc2ccc(Br)cc2cc1S(=O)(=O)c1cc(F)cc(F)c1	none
Cc1ccc(NC(=O)C(=O)NCC(O)c2cccn2C)cc1F (centres undefined)	none
O=C(c1ccc([N+](=O)[O-])o1)N(CCN1CCOCC1)c1nc2c(F)cccc2s1	AMPAR-TARP mod active
CCOc1ccc2ccccc2c1C(=O)NCc1ccsc1	AMPAR-TARP mod active
O=C(Cc1cc(-c2ccc3c(c2)OCCO3)on1)NCc1cccs1	AMPAR-TARP mod active
O=S(=O)(NCC1COC2(CCCCC2)O1)c1cc(F)ccc1F (centres undefined)	AMPAR-TARP mod active
O=C(c1ccc([N+](=O)[O-])o1)N(C(=O)N1CCCCC1)c1ccc(Cl)cc1	AMPAR-TARP mod active (no result: GIRK2 activator)
COc1ccc(OC)c(S(=O)(=O)Nc2ccc3c(c2)CCCN3S(=O)(=O)c2ccccc2)c1	none (no result: GIRK2 activator)
COc1ccc(-c2noc(CSc3n[nH]c(=O)c4cc(-c5cccs5)nn34)n2)cc1OC	none (no result: AMPAR-TARP mod)
O=S(=O)(c1cccs1)N1CCC(Cn2c(C(F)(F)F)nc3ccccc32)CC1	AMPAR-TARP mod active
O=C(CCCc1ccccc1)N1CCN(c2nccn2-c2cccc(Cl)c2)CC1	AMPAR-TARP mod active
CCCc1c(C(=O)Nc2cc(OC)ccc2OC)nnn1-c1ccccc1	none
COc1ccccc1CCNC(=O)Cc1cc(-c2ccccc2)on1	none (no result: AMPAR-TARP mod)
Cc1ncc2c(SCC(=O)NCc3ccco3)ncnc2n1	none
Cc1nc(C)c(CC(=O)NCCn2nc(-c3ccco3)ccc2=O)s1	none
Cc1cc(C)n(-c2cc(N3CCCC(C(=O)NCc4ccc5c(c4)OCO5)C3)ncn2)n1 (centres undefined)	none
COc1ccc(S(=O)(=O)Nc2ccccc2C(=O)Nc2ccc([N+](=O)[O-])cc2OC)cc1	AMPAR-TARP mod active
O=C(c1ccc([N+](=O)[O-])s1)N(CCN1CCOCC1)c1nc2c(F)cccc2s1	none
CCOc1ccc2nc(N(CC3CCCO3)C(=O)c3ccnn3C)sc2c1 (centres undefined)	none (no result: AMPAR-TARP mod)
COc1ccc(S(=O)(=O)N2CCN=C2SCc2ccccc2F)cc1	AMPAR-TARP mod active (no result: GIRK2 activator)
CCc1ccc(S(=O)(=O)Nc2ccc3c(c2)N(C(=O)C2CCCC2)CC3)s1	none
Cc1cc(C)c2c(n1)nn1c(NCCN(C)C)cc(C)nc21	AMPAR-TARP mod active
